Values joined by “and” are separate entries in the source; they are usually repeats but may differ in a detail not shown here. Equal values may be shown once. The panel holds about 83,000 compounds, 20% with a hit somewhere; the sample as a whole holds those more often.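 For each line, cells grew in 96-well plates with the test compound present at a single concentration for 48 hours.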 Unmarked numbers belong to inactive results. Active and inactive are the calls of the source. The calls were made as follows: active = growth percent below 10; inactive = the rest.
Tested on: RXF 393 renal
Test: NCI-60 one-dose screen, 48 h (100 = growth as untreated, 0 = no growth, -100 = all killed)
Settings: 10 µM unless noted

Q: CCOC(=O)C1=C(C)N=C2SC=C(c3ccc(F)cc3)N2[C@H]1c1cn(-c2ccccc2)nc1-c1ccc(Cl)cc1 was tested. Which growth did it give?
A: Its growth is 97.1%.

Q: For CCN(C(=O)N1CCN(c2cc3c(cc2F)c(=O)c(C(=O)O)cn3C2CC2)CC1)c1nc(-c2ccccc2)cs1, which growth is on record?
A: The growth was 19.7%.

Q: O=C(/C=C/c1ccc(Cl)s1)c1ccc(Cl)s1 was tested. Which growth did it give?
A: The growth was 90.8% and 89.7%.

Q: C=CCOc1ccc(/C=C2\SC(=S)N(CCc3ccc(O)cc3)C2=O)cc1 was tested. Which growth did it give?
A: Its growth is 114%.

Q: How did the growth turn out when Cc1c(CC(=O)OCCO)cc(-c2ccc(Cl)cc2)n1-c1ccccc1 was run?
A: The growth was 107%.

Q: How did the growth turn out when CC1(C)C(N)=Nc2cc(OCCCN3Cc4ccc(OCCc5cn(CC(=O)N6CCC(CCN7CCCC7)CC6)nn5)cc4C3)c(OCC3CC3)cc21 was run?
A: Its growth is 113%.

Q: With O=C1OCC2=C1C(c1cccc(C(F)(F)F)c1)c1cc3c(cc1N2CCO)OCCO3 (centres undefined) as the compound, how does the growth read?
A: The growth was 10.9%.

Q: With N#CC1=C(N)Oc2c(sc3c(Br)cccc23)C1c1ccccn1 (centres undefined) as the compound, how does the growth read?
A: The growth was 13.5%.

Q: Which growth does the source give for O=C1c2cccc3cccc(c23)C(=O)N1N1C(=O)c2cccc3c(N4CCNCC4)ccc(c23)C1=O here?
A: The growth was 101%.

Q: With O=C(Nc1ccc(F)cc1)c1cc2cc(Nc3nc(-c4ccccc4)nc4ccccc34)ccc2oc1=O as the compound, how does the growth read?
A: Its growth is 115%.

Q: O=C1c2cc3c(cc2-c2c1c1ccc(Cl)cc1c(=O)n2CCCn1ccnc1)OCO3 was tested. Which growth did it give?
A: Its growth is -36.7% (active).

Q: How did the growth turn out when COc1ccc(C/C(C)=C(/c2ccc(OCCN3CCCC3)cc2)c2ccc(OC(=O)NCc3ccccc3)cc2)cc1 was run?
A: Its growth is 76.8%.

Q: How did the growth turn out when CCCO/N=C/c1ccccn1 was run?
A: The growth was 112% and 122%.

Q: With COc1ccc(-c2csc(NC(=O)CN3CCN(CCO)CC3)n2)cc1NS(=O)(=O)c1cccc2c(N(C)C)cccc12 as the compound, how does the growth read?
A: Its growth is 57.7%.

Q: With Cc1ccc(-c2nc3nc(-c4ccccc4)nc(N4CCN(S(=O)(=O)c5ccccc5)CC4)c3o2)cc1 as the compound, how does the growth read?
A: Its growth is 66.3%.

Q: How did the growth turn out when CCOc1nc(-c2ccccc2)cc2c(O)c(C(=O)N/N=C/c3ccc(N(C)C)cc3)[nH]c(=O)c12 was run?
A: Its growth is 123%.

Q: For C/C(=C(\c1ccc(OCCN2CCOCC2)cc1)c1ccc(OC(=O)C2CCCCC2)cc1)c1ccc(Cl)cc1, which growth is on record?
A: The growth was 94.9%.

Q: For COc1ccc2c(c1)CC[C@@H]1[C@@H]2CC[C@]2(C)C3C(=CCC4C(=O)N(c5ccccc5)C(=O)C43)C[C@@H]12 (some centres undefined), which growth is on record?
A: The growth was 93.7%.

Q: With CC(=O)c1c(C)nc2ccccc2c1/C=C/c1cccc(C)c1 as the compound, how does the growth read?
A: The growth was 73.1%.

Q: For CCN(CC)CC#CCOC(=O)[C@]1(C)CCC[C@]2(C)c3ccc(C(C)C)cc3CC[C@@H]12, which growth is on record?
A: Its growth is 74.5%.

Q: How did the growth turn out when O=C1/C(=C/c2ccc(-c3ccccc3C(F)(F)F)o2)SC(=S)N1CCc1ccc(O)cc1 was run?
A: The growth was 71.2%.

Q: COc1ccc(-c2[nH]c3ccccc3c2-c2ccc(OC)cc2)cc1 was tested. Which growth did it give?
A: The growth was 51.9%.

Q: How did the growth turn out when O=C(CN1C(=O)S/C(=C\C(Cl)=C\c2ccccc2)C1=O)NC1C=CS(=O)(=O)C1 (centres undefined) was run?
A: Its growth is -77.8% (active).

Q: CCOC(=O)N(O)c1ccc(/C=C/c2ccccc2)cc1 was tested. Which growth did it give?
A: Its growth is 76.8% and 69.1%.

Q: COc1cc(/C=C2/C=C(c3ccc(C(C)(C)C)cc3)N(CCc3ccc(S(N)(=O)=O)cc3)C2=O)cc(OC)c1OC was tested. Which growth did it give?
A: Its growth is 12.4%.

Q: For O=[N+]([O-])c1cc(C(F)(F)F)ccc1Sc1ccc(C(F)(F)F)cc1[N+](=O)[O-], which growth is on record?
A: The growth was 93.1%.

Q: O=C(N=Nc1c(O)[nH]c2ccccc12)Nc1ccccc1Cl was tested. Which growth did it give?
A: Its growth is 101%.

Q: With Nc1n[nH]c2cccc(C#Cc3cccc(NC(=O)c4ccc(N5CCOCC5)c(C(F)(F)F)c4)c3)c12 as the compound, how does the growth read?
A: The growth was -66% (active).

Q: How did the growth turn out when COc1ccc(Oc2nc(Nc3ccc(N4CCOCC4)cc3)ncc2NC(=O)c2cc(OC)cc(OC)c2)cc1 was run?
A: The growth was 52.3%.

Q: With COc1cc(F)c(/C=C/c2cc(/C=C/c3cc(OC)c(OC)cc3F)n(-c3cc(F)cc(F)c3)n2)cc1OC as the compound, how does the growth read?
A: Its growth is 85.6%.

Q: Which growth does the source give for [Cu+].[NH-][C@H]1C[N-]C(=O)[C@H]([C@H]2CCN=C(N)N2)[N-]C(=O)/C(=C\NC(N)=O)[N-]C(=O)[C@H](CNC(=O)C[C@@H](N)CCCN)[N-]C(=O)[C@H](CO)[N-]C1=O here?
A: Its growth is 105%.

Q: Which growth does the source give for COc1cc(N=Nc2ccc(O)c3ncccc23)c2ncccc2c1 here?
A: The growth was 52.5%.

Q: For O=S(=O)(O)c1ccc(N=Nc2ccc(N=Nc3cccc4ccccc34)c(S(=O)(=O)O)c2)cc1, which growth is on record?
A: The growth was 119%.

Q: Which growth does the source give for COc1ccc(-c2cc(-c3cccnc3)nc3sc4c(Cl)nnnc4c23)cc1OC here?
A: Its growth is 104%.

Q: For C=C1C(=O)O[C@@H]2[C@H]3[C@H](COC(C)=O)[C@@H](OC(C)=O)C[C@H]3C(=C)[C@@H](O)C[C@@H]12, which growth is on record?
A: Its growth is 99.5%.

Q: CCCn1nc(C(=O)N2CCCCC2)c2c1CCC(N1CCC(c3ccncc3)CC1)C2 (centres undefined) was tested. Which growth did it give?
A: Its growth is 117%.

Q: With CN1CCN(c2ccc(/C=C/C(=O)c3ccc(O)cc3)cc2)CC1 as the compound, how does the growth read?
A: The growth was 95.3%.

Q: Which growth does the source give for CCN(c1cc(-c2ccc(CN3CCC(/C=C/S(=O)(=O)c4ccccc4)CC3)cc2)cc(C(=O)NCc2c(C)cc(C)[nH]c2=O)c1C)C1CCOCC1 here?
A: Its growth is 17.7%.

Q: For Cc1ccc(-c2nc3nc(-c4ccc(Cl)cc4)nc(N4CCCNCC4)c3o2)cc1, which growth is on record?
A: Its growth is 80.2%.

Reference: PubChem BioAssay (NCI)
